Screening results as filed in PubChem BioAssay.
The list is not random: actives were taken first. Their share in the collection is about 2.5%.
Cruzain inh noDet = blocks cruzain activity in detergent-free assay. 200,000 compounds, 2.3% hits. Potency, µM, without a hit: max response, negative = inhibition, usual class: inhibitors. purified cruzain, Z-FR-AMC fluorescence, no detergent. AID 1476. P25779;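 also: plate controls were enzyme without inhibitor for no effect and buffer without enzyme for full effect; nearly all actives have a fitted effect of over 40% in size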
Target sequence (P25779 123-467 limits assumed): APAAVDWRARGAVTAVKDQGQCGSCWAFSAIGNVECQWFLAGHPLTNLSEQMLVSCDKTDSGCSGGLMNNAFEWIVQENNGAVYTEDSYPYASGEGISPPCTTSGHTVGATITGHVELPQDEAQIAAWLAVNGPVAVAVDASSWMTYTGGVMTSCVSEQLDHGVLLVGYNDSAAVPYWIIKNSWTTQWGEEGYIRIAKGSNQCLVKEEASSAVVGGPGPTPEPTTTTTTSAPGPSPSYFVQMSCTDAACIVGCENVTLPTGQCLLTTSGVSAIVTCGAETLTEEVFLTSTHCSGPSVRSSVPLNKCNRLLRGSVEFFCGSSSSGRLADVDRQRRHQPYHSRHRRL
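Detergent-free condition (0.00005% Triton X-100) in acetate buffer pH 5.5 with DTT. 1.5 nM enzyme and compound were pre-mixed 15 min, then 2 uM Z-FR-AMC substrate added; reaction progress from fluorescence change between first and third reads (60 s).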
Cruzain inh Det = blocks cruzain activity in presence of Triton detergent | P25779 | purified cruzain, Z-FR-AMC fluorescence, 0.01% Triton | Potency, µM, for the others: max response, negative = inhibition, actives largely listed as inhibitors | 200,000 compounds, 0.43% hits | AID 1478;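 also: plate controls were neutral wells for no effect and buffer without enzyme for full effect; nearly all actives have a fitted effect of over 40% in size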
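Cruzain (1.5 nM) preincubated 15 min at RT with compound in 100 mM sodium acetate pH 5.5, 5 mM DTT, 0.01% Triton X-100. Reaction started with 2 uM Z-FR-AMC; AMC fluorescence (ex 360/em 450 nm) change over 60 s gave rate.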
Numbers without * were called inactive; ? = inconclusive. Calls follow the shape of the dose curve; as a rule, active = well fitted curve in the direction sought with a large enough effect; inconclusive = small, poorly fitted or top-dose-only effect, or another doubt; inactive = no such curve, though single readings can be large; an effect the other way counts as inactive or inconclusive. Potency is read from the fitted curve at half-maximal effect.

SMILES	Cruzain inh noDet	Cruzain inh Det
O=c1c2ccccc2nc(SCc2nnc(-c3ccccc3Br)o2)n1-c1ccccc1	32µM*	-1%
O=S(=O)(c1ccccc1)c1nc(-c2ccco2)oc1NCc1ccccc1	25µM*	22µM*
Cc1cc(C)nc(NC(=NCCc2c[nH]c3ccccc23)NC(=O)Nc2cccc([N+](=O)[O-])c2)n1	10µM*	-3%
CC1=C(c2ccc(C)cc2)S(=O)(=O)N(Cc2ccc(C(=O)Nc3ccc(C)c(F)c3)cc2)C1=O	20µM*	-2%
Cc1ccc(S(=O)(=O)NC(=O)NCc2ccccc2)cc1	11%	6%
COCCCNC(=O)c1sc2nc(C)c(C(=O)Nc3ccc(C)cc3C)c(-c3ccccc3Cl)c2c1N	?	-9%
CS(=O)(=O)Nc1cccc(-c2cc(Nc3ccccc3)ncn2)c1	2%	-11%
NC(=S)N=Nc1c(O)n(Cc2ccc(F)cc2)c2ccccc12	?	13µM*
COc1cccc(NC(=O)CCc2nc(-c3cc(OC)c(OC)c(OC)c3)no2)c1	?	-11%
CCc1ccc(OCC(=O)N(Cc2ccco2)Cc2ccco2)cc1	-7%	-6%
Cc1cccc(NC(=O)c2cc(S(=O)(=O)c3ccccc3)ccc2Cl)c1	-2%	-5%
CC(C)[C@@H](CC(=O)N[C@@H]1CCCC[C@H]1C(=O)N[C@H](CC(=O)N[C@@H](CCC(=O)O)CC(=O)O)Cc1ccccc1)NC(=O)C[C@H](Cc1ccccc1)NC(=O)[C@@H]1CCCC[C@H]1N	?	7%
Cc1ccc(N=Nc2c(N)[nH]n3c(=O)cc(-c4ccccc4)nc23)cc1	-20%	-6%
CCc1ccc(NC(=O)CSc2nc3n[nH]c(C)c3c(=N)n2-c2ccccc2C)cc1	-25%	-2%
Cc1ncc([N+](=O)[O-])n1CCN=[N+]=[N-]	-8%	1%
O=S(=O)(Nc1cccc(-c2ccc(N3CCOCC3)nn2)c1)c1ccc(F)c(C(F)(F)F)c1	-6%	-11%
O=c1c2oc3ccccc3c2n(Cc2ccccc2F)c(=O)n1Cc1ccco1	13%	-1%
CC(C)c1ccc(C2CC(=O)N3CN(C)CSC3=C2C#N)cc1 (stereo unspecified)	-4%	1%
Cc1ccc(NC(=O)Cn2c(=O)n(Cc3ccc4c(c3)OCO4)c(=O)c3ccccc32)cc1	5%	-3%
O=S(=O)(O)c1cc(O)c2c(N=Cc3ccccc3O)cc(S(=O)(=O)O)cc2c1	-5%	1%
COC(=O)c1c(NC(=O)COC(=O)CNC(=O)C2CCCCC2)sc(C)c1C	10µM*	4µM*
Cn1c(C(=O)N2CCN(c3nc4ccccc4s3)CC2)cc2sccc21	-22%	-16%
CC1N=C2c3ccccc3N=C(SCC(=O)NCc3ccc(Cl)cc3)N2C1=O (stereo unspecified)	-12%	-3%
O=c1oc2ccccc2c2c1C(c1ccc(Cl)cc1)Nc1ccc3ccccc3c1-2 (stereo unspecified)	4µM*	0%
O=C(Nc1nc(-c2ccccc2)cs1)C1COc2ccccc2O1 (stereo unspecified)	25µM*	-3%
SMILES	Cruzain inh noDet	Cruzain inh Det
Cc1ccc(S(=O)(=O)c2cn(CC(=O)Nc3ccc(C)c(Cl)c3)c3ccc(C)cc3c2=O)cc1	?	-3%
Cc1ccc(C(=O)N/C(=C/c2ccco2)C(=O)OCN2C(=O)c3ccccc3C2=O)cc1	0.4µM*	0.35µM*
Cc1nc(-c2ccc(Cl)cc2)sc1CCNC(=O)C(=O)Nc1ccc(F)cc1F	0%	-1%
C=C(C)CSc1nnc([C@@H](N)Cc2c[nH]c3ccccc23)o1	2%	-5%
N/C(=N\OC(=O)c1ccc2ccccc2c1)c1ccc(Br)cc1	10µM*	-2%
COCc1cc(=O)[nH]c(Nc2nc(C)c3cc(OC)ccc3n2)n1	8%	0%
COc1cc(NC(=O)c2c(-c3ccc(C)cc3)nnc3ccccc23)cc(OC)c1OC	4%	2%
COc1cccc(-n2c(SCC(=O)NCc3cccs3)nc3ccccc3c2=O)c1	-14%	-3%
CC(C)Sc1cc(N2CCOCC2)nc(-c2ccccc2)n1	-8%	-5%
C/C=C/C(=O)OCC(=O)Nc1nc2ccc(C)cc2s1	20µM*	0%
CCOC(=O)c1sc(NC(=O)COC(=O)CNC(=O)C2CCCCC2)c(C(=O)OCC)c1C	-29%	2.2µM*
OC(CNCC1CCCO1)Cn1c2ccc(Cl)cc2c2cc(Cl)ccc21 (stereo unspecified)	?	-4%
COc1ccc(-c2csc(NC(=O)c3nc(-c4ccccc4)oc3C)n2)cc1	7.9µM*	5%
COc1ccc(Nc2sc(C(=O)c3ccc(Cl)cc3)c(N)c2C(=O)Nc2ccccc2OC)cc1	4µM*	0%
CS(=O)(=O)Nc1ccc(Cc2noc(-c3ccc4[nH]cc(CCN)c4c3)n2)cc1	32µM*	-2%
N#Cc1ccc(-c2cccnc2)nc1SCC(=O)Nc1sc2c(c1C#N)CCC2	-1%	3%
CCOc1ccccc1CNC(=O)CCc1c(C)nn(-c2ccc(N3CCCC3)nn2)c1C	-9%	-3%
CCc1nc2cccnc2n1-c1ccc(CC(=O)Nc2cccc(C)c2C)cc1	-5%	16µM*
O=C(O)NCc1ccccc1 (tested in a mixture with another compound)	-10%	1%
Cc1ccc(N/N=C/c2ccc3c(c2)OCCO3)cc1Cl	20µM*	3%
Nc1nc(=O)n(C2OC(CO)C(O)C2O)cc1Cl (stereo unspecified)	-9%	-1%
COCCn1c(-c2ccco2)csc1=Nc1cccnc1	0%	-3%
[O-]/C(=C(\C(=S)Nc1cccc2ccccc12)[n+]1ccccc1)c1ccc2c(c1)OCCO2	13µM*	-6%
CCOC(=O)c1sc(Nc2nc3c(F)cccc3s2)cc1C	16µM*	1%
Cn1c(SCc2cccc(F)c2)nc2c([nH]c3ccccc32)c1=O	-6%	0%
SMILES	Cruzain inh noDet	Cruzain inh Det
Cc1ccc(-c2nc3cc(C(C)C)ccc3o2)cc1NC(=O)c1cc([N+](=O)[O-])ccc1N1CCOCC1	-5%	-1%
Cc1cccc(OCC(=O)Nc2ccc(N3CCN(S(C)(=O)=O)CC3)cc2)c1C	13µM*	8%
Cc1ccccc1NS(=O)(=O)c1nnc(NC(=O)c2ccco2)s1	-13%	-2%
COC(=O)c1c(NC(=O)CN2CCN(Cc3ccc4c(c3)OCO4)CC2)sc(C)c1C	0%	1%
O=C(c1cc(C(F)(F)F)cc(C(F)(F)F)c1)N1CCC2(CC1)CN(c1ncccn1)C2	?	-4%
Cc1nc(NC(=O)COC(=O)CCc2nc3ccccc3s2)c(Cl)cc1Cl	-6%	-4%
COc1ccc2nc(SCC(=O)Nc3ccc(S(=O)(=O)N4CCCC4)cc3)c(C#N)cc2c1	13µM*	-2%
CC(C)c1nc(N2CCN(C(=O)c3ccccc3)CC2)c(C#N)c2c1COC(C)(C)C2	11%	-9%
CN(C)c1ccc(C(CNS(=O)(=O)c2ccc(Br)cc2)N2CCOCC2)cc1 (stereo unspecified)	16%	-1%
Cc1ccc(-c2ccc(C(=O)Nc3ccccc3)o2)c2ccccc12	?	-19%
Cc1ccccc1OCC(=O)NCCC(=O)O	1%	1%
Cc1csc(NC(=O)CSc2nnc(NC(=O)COc3ccc(Cl)cc3)s2)n1	5µM*	-1%
CCC(C)Sc1nc2c(cnn2-c2ccc(C)cc2)c(=O)[nH]1 (stereo unspecified)	20µM*	2%
O=C(Nc1ccc(O)c(-c2nc3ccccc3o2)c1)c1ccco1	-9%	-1%
